Hits are enriched below; roughly 2.4% of the tested compounds scored in any of these assays.
Pf gamet viab = late stage P. falciparum gametocyte viability inhibitors, primary screen, ATP luminescence, HTS. P. falciparum stage V gametocytes, 24 h. actives 0.065% (n = 150,000). inhibition, % at 10.9 µM;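 active = inhibition above the mean plus 3 SD of compounds within the control limits, set per campaign, cut at about 38% in these data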
MEKK3 PB1 HTS = modulators of MEKK3-MEK5 PB1 binding, primary screen, biochemical, wildtype MEKK3, multiplex bead flow cytometry, Alexa488-MEK5; Mitogen-activated protein kinase kinase kinase 3 (Homo sapiens), Q99759; bead-based flow cytometry, Alexa488-MEK5 binding to MEKK3; actives lie on both sides; 0 = blocked by unlabeled MEK5, 100 = vehicle; binding response (% of control), % at 10 µM; actives 1.4% (n = 290,000);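 active = binding response more than 3 SD above or below the average of its plate-row segment, actives on both sides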;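 also: Alexa488 bead fluorescence after subtracting the streptavidin-only scavenger bead signal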
Target sequence (Q99759 whole entry, looked up): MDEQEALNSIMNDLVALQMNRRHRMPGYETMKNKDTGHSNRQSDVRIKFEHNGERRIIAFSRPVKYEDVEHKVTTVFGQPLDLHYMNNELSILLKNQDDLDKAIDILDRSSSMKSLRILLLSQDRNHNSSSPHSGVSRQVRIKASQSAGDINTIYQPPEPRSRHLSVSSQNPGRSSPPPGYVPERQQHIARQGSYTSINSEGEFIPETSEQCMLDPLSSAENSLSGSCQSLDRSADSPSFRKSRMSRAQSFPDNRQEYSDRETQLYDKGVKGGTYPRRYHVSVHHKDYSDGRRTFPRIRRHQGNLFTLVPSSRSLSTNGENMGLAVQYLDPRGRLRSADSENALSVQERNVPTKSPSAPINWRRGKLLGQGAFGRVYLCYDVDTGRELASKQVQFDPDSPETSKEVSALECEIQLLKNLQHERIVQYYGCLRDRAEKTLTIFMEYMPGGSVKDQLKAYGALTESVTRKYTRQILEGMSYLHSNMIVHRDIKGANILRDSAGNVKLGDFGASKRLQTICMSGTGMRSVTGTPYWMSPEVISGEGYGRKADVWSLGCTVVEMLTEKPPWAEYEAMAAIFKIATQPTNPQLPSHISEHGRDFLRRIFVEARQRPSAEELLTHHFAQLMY
MEKK2 WT-MEK5 = modulators of MEK5 binding to wildtype MEKK2, primary screen, biochemical, multiplex bead flow cytometry, Alexa488-MEK5 | Mitogen-activated protein kinase kinase kinase 2 (Homo sapiens), Q9Y2U5 | Alexa488-MEK5 binding to MEKK2 WT; actives lie on both sides | binding response (% of control), % at 10 µM | actives 1.1% (n = 290,000) | AID 1531, 2009; in the data active = binding response below about 67% or above about 130%
MEKK2mut PB1 HTS = MEK5 binding signal on mutant MEKK2 PB1, primary screen, biochemical, multiplex bead flow cytometry, Alexa488-MEK5; Alexa488-MEK5 binding to MEKK2 mutant; percent response, % at 10 µM; actives 0.35% (n = 290,000); AID 1530, 2009; in the data active = percent response above about 24%, passing the limit was not always enough
Arbovirus inh = antivirals against arbovirus infection, primary screen, cell-based, full library, 10K replicate subset | AID 1251, 2008 | actives 0.37% (n = 200,000) | arbovirus infection cell-based antiviral screen | inhibition, % at 10 µM; in the data active = inhibition above about 30%
MEKK2wt confirm = modulators of MEK5 binding to wildtype MEKK2, confirmation, biochemical, single concentration, multiplex bead flow cytometry; shares compounds with MEKK3 PB1 HTS; Alexa488-MEK5 binding to MEKK2 WT; actives lie on both sides; binding response (% of control), % at 10 µM; actives 2.4% (n = 5,900); in the data active = binding response below about 16% or above about 210%; inactive = in between
MEKK2mut-MEK5 = mutant MEKK2 PB1-MEK5 binding signal retest – biochemical, single concentration, multiplex bead flow cytometry, confirmation; shares compounds with MEKK3 PB1 HTS; Alexa488-MEK5 binding to MEKK2 mutant; percent response, % at 10 µM; actives 2% (n = 5,900); AID 1893, 2009; in the data active = percent response mostly above about 71%, no sharp cut-off; inactive = mostly below about 38%;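 also: higher means compound restores mutant binding toward wildtype level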
MEKK3-MEK5 inh = MEKK3 wild-type PB1 binding to MEK5, inhibitors, confirmation, biochemical, bead multiplex flow cytometry, single concentration, wildtype; binding response (% of control), % at 10 µM; shares compounds with MEKK3 PB1 HTS; Alexa488-MEK5 binding to MEKK3; hits give low values; actives 1.8% (n = 5,900);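 active = binding response below 72% of control, or above a set upper limit, though filed actives all read lower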;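 also: lower values mean stronger disruption of MEK5 binding to MEKK3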
Numbers stand for hits; . = inactive; / = no result given; [ ] = another dose, or the depositor's remark.

SMILES | Pf gamet viab | MEKK3 PB1 HTS | MEKK2 WT-MEK5 | MEKK2mut PB1 HTS | Arbovirus inh | MEKK2wt confirm | MEKK2mut-MEK5 | MEKK3-MEK5 inh
COc1cc(CNC(C)c2ccccc2)cc(Br)c1OCc1ccc(F)cc1 (centres undefined) | . | . | 223 | . | / | . | . | .
CCCNCC1C(Oc2ccc(Cl)cc2Cl)C(=O)N1c1cccc(C)c1C (centres undefined) | . | 136 | . | . | . | . | . | .
NC(=O)c1ccc(N=Cc2c(O)ccc3ccccc23)cc1 | . | / | / | / | / | / | / | /
CC(C)CCNCC(O)CON=C1c2ccccc2-c2ccccc21 (centres undefined) | . | . | 161 | . | . | . | . | .
O=C(NNC(=O)C12CC3CC(CC(O)(C3)C1)C2)c1csc(N2CCOCC2)n1 | / | . | . | . | / | / | / | /
Cc1cccc(N(Cc2cc3ccc(C)cc3[nH]c2=O)C(=O)c2ccco2)c1 | . | 133 | . | . | / | . | . | .
Cc1cc(Nc2ncc(Cl)cc2Cl)n(-c2ccccn2)n1 | / | . | . | . | . | / | / | /
COc1ccc(C2CC(c3cccs3)=NN2C(=O)CSc2nc3ccccc3o2)cc1 (centres undefined) | / | . | . | . | . | / | / | /
CCOC(=O)c1c(CSc2ccc(C)cc2)n(C)c2cc(Br)c(O)c(CN(C)C)c12 | . | . | 145.0 | . | . | . | . | .
OCC[C@@H]1C[C@H](O)[C@@H](O)[C@@]2(CCCO2)O1 | . | . | . | . | / | / | / | /
Cn1c(=O)c2c(nc(Sc3ncnn3CC(=O)NC3CCCCC3)n2C)n(C)c1=O | . | . | . | . | / | / | / | /
Cc1cc2cc(CN(Cc3ccco3)C(=S)NCC3CCCO3)c(=O)[nH]c2cc1C (centres undefined) | . | . | . | . | . | / | / | /
CCOC(=O)C1CCN(C(=O)CN2C(=O)c3cccnc3Oc3ccccc32)CC1 | / | . | . | . | / | / | / | /
O=C(NCCCN1CCN(CCCNC(=O)c2cc([N+](=O)[O-])ccc2Cl)CC1)c1cc([N+](=O)[O-])ccc1Cl | . | . | 206 | . | . | . | 79 | .
COc1ccccc1NS(=O)(=O)c1cc(NC(=O)CCC(=O)c2cccs2)ccc1Cl | . | 147 | . | . | . | . | . | .
CCCN(Cc1cc2cc(C)ccc2[nH]c1=O)S(C)(=O)=O | . | 128 | . | . | . | . | . | .
CCOC(=O)C1=C(N)OC2=C(C(=O)CC(C)(C)C2)C1c1cc(CSc2nnnn2C)cs1 (centres undefined) | . | . | . | . | . | / | / | /
Fc1ccccc1-c1nc(NCc2ccco2)c2ccccc2n1 | / | . | . | . | . | / | / | /
c1ccc(CN2CCC(Nc3nc(-c4ccccc4)nc4ccccc34)CC2)cc1 | . | . | 144 | . | . | . | . | .
Cc1nn2c(N)csc2nc1=O | / | 62[inhibitor] | 69[inhibitor] | . | . | . | . | 51
Clc1ccc(SCCn2ccnc2)cc1 | / | 70[inhibitor] | . | . | . | . | . | .
CCC1CCc2c([nH]c3ccccc3c2=O)O1 (centres undefined) | . | 147 | . | . | . | . | . | .
